Sampled rows, rich in hits. Any-hit rate of the full collection: about 3.5%.
TEAD-YAP block: TEAD-YAP interaction inhibition; 640,000 tested, 1.4% active; HEK-TIYL cells, TEAD-Gal4/YAP UAS-luciferase luminescence; inhibition, % at 9.12 µM; in the data active = inhibition above about 32%;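 also: 0% = median of test compound wells and 100% = reference inhibitor wells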
MITF primary: human MITF inhibition, primary screen | O75030 | AlphaScreen MITF homodimerization, bead proximity signal | inhibition, % at 2.6 µM | 650,000 tested, 0.91% active; in the data active = inhibition above about 50%;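 also: 0% = vehicle wells with protein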
GPR151 ag: activates the human receptor GPR151; AID 1508602; 650,000 tested, 1% active; activation, % at 11.2 µM; PathHunter beta-arrestin GPR151 cells, luminescence; in the data active = activation above about 4.9%;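 also: 0% = median of compound wells and 100% = cells with positive control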
FBW7 act: activators of human E3 ligase FBW7; normalized activity (activation), % at 26.1 µM; 650,000 tested, 0.13% active; AlphaScreen FBW7–phospho-cyclin E peptide binding, activator screen; in the data active = normalized activity above about 1.9%;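 also: purified mutant Fbw7 with reduced substrate affinity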
Target sequence (Q969H0 whole entry, looked up): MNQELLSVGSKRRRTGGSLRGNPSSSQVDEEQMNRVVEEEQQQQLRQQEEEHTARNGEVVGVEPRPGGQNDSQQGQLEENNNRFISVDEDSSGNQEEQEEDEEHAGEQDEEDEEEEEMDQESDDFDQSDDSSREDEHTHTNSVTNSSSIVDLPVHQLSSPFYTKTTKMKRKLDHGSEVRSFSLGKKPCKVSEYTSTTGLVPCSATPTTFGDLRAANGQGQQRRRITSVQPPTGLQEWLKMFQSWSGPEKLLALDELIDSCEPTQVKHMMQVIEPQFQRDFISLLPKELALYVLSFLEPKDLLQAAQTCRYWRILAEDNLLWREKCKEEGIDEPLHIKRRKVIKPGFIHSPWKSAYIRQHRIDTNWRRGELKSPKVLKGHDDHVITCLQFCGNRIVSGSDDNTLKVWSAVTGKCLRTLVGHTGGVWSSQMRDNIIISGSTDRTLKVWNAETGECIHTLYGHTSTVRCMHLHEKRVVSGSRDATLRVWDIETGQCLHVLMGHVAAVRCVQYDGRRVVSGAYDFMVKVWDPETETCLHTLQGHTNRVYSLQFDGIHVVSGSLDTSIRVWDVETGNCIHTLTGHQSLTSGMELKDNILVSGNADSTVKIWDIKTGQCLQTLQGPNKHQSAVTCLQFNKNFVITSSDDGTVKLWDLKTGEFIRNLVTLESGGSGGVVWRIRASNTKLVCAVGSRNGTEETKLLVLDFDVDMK
GPR151 confirm: human GPR151 activation, confirmation screen. shares compounds with GPR151 ag. GPR151 PathHunter beta-arrestin cells, luminescence, 90 min; % of EA-reagent control over plate median. activation, % at 11.2 µM. 6,700 tested, under 10 active. AID 1508609;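 active = mean percent activation across replicates above the confirmation screen cutoff of 4.91%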
GPR119 counter: activates human GPR119 in a GPR151 counter-screen | 6,700 tested, 0.3% active | shares compounds with GPR151 ag | activation, % at 11.2 µM | GPR119 PathHunter beta-arrestin cells, luminescence, 90 min; 0 = compound-well median, 100 = enzyme-acceptor control | AID 1508611;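 active = mean percent activation in the counterscreen above 29.09%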;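 also: counterscreen on off-target GPR119 to flag nonselective hits from the GPR151 activator screen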
Active calls of the source: *; . = no result shown; ! = not active in a repeat.

SMILES	TEAD-YAP block	MITF primary	GPR151 ag	FBW7 act	GPR151 confirm	GPR119 counter
COc1ccc2nc(Nc3nc(-c4ccccc4)cc(=O)[nH]3)nc(C)c2c1	2.6	-6.4	6.8*	-0.2	0.5	12.9
COc1cccc(N=c2c([N+](=O)[O-])nn(-c3ccc(Cl)cc3)n2O)c1	9.5	1.5	-0.4	-0.4	.	.
COc1cc(S(=O)(=O)N2CCN(c3ccc(C)c(C)c3)CC2)ccc1F	-2.9	-0.8	5.9*	0.0	2.3	3.5
COc1ccccc1N1CCN(C2CCCN(C(=O)C3CCCC3)C2)CC1 (stereo not drawn)	-6.2	-2.7	3.8	0.0	.	.
NC(=O)C1(Nc2ccccc2)CCCCC1	3.6	18.6	6.8*	0.3	-0.2	1.3
COc1ccc(C(=O)c2sc3nc(C)cc(-c4cccs4)c3c2N)cc1OC	-5.5	-17.4	6.9*	-0.1	-0.7	9.4
CCN(C1CCCCC1)S(=O)(=O)c1cc2c3c(c1)CC(=O)N3CCC2	4.7	14.6	-1.7	0.3	.	.
COc1ccc(N2C(N)=C(C#N)C(c3ccsc3)C3=C2CCCC3=O)c(OC)c1 (stereo not drawn)	15.8	8.7	-0.6	0.6	.	.
CCC(Sc1nc2n[nH]c(C)c2c(=N)n1-c1ccc(C)c(Cl)c1)C(=O)NCCOC (stereo not drawn)	3.6	-5.8	1.2	-0.1	.	.
O=C(NC1CC1)c1cnc(Nc2ccc(C(F)(F)F)cc2)s1	0.7	5.0	4.9*	0.1	0.7	-0.5
CC(C)CCC1=NN(C(=O)C(=O)NCCc2ccccc2)C(O)(C(F)(F)F)C1 (stereo not drawn)	-8.2	9.6	0.9	-0.1	.	.
FC(F)(F)c1cccc(NC(=S)N2CCSC2c2ccc(Br)cc2)c1 (stereo not drawn)	-5.0	-11.8	6.4*	-0.2	0.6	-2.1
COc1cc(C=Nc2ccc(C)c(F)c2)ccc1OC(C)=O	4.5	-9.0	34.4*	0.1	0.1	-11.4
CC(C)N(CCNc1nc(Nc2cccc(N(C)C)c2)nc2c1ncn2-c1ccsc1)C(C)C	1.9	8.7	5.7*	0.0	-0.8	-13.2
Oc1oc(-c2ccccc2Br)nc1C=Nc1ccccc1Cl	3.2	-6.9	5.0*	-0.1	0.1	2.9
O=C1N/C(=C/c2ccco2)C(=O)N1c1cccc(Cl)c1	-11.2	-1.9	5.2*	0.1	-0.6	0.7
C=CCn1c2ccccc2c2nnc(SCC(=O)OCC(=O)NCc3ccco3)nc21	5.6	8.1	-0.3	0.8	.	.
Cc1ccc(S(=O)(=O)Nc2ccc(Cl)c([N+](=O)[O-])c2)cc1	-8.7	12.4	6.3*	0.0	-1.1	1.9
NC(=O)CCN(CCC(N)=O)S(=O)(=O)c1ccccc1	-1.8	13.8	6.6*	0.4	-1.2	-4.4
O=C(Nc1ccc(S(=O)(=O)N2CCCC2)cc1)c1ccc(Br)s1	9.3	-1.2	0.0	0.5	.	.
Cc1ccc(OCC(=O)NNC(=O)COc2ccccc2C)cc1	7.6	0.4	2.0	-0.1	.	.
COc1ccc(Oc2coc3c(CN(CC(C)C)CC(C)C)c(O)ccc3c2=O)cc1	0.4	2.7	-1.6	-0.1	.	.
O=C1/C(=C\N2CCCC2)c2ccccc2C(=O)N1c1ccccc1	2.7	-5.4	5.0*	0.0	0.1	-2.3
COc1ccc(NC(=O)c2cccc3ccccc23)cc1	-4.1	-2.8	-1.5	0.0	.	.
COc1ccc2c(c1)c(-c1csc(N)n1)c(C)n2C	1.4	15.8	-1.0	-0.1	.	.
SMILES	TEAD-YAP block	MITF primary	GPR151 ag	FBW7 act	GPR151 confirm	GPR119 counter
CCOC(=O)N1CCC(N(CCN(C)C)C(=S)Nc2cccc(CC)c2)CC1	-8.1	-8.2	0.3	-0.4	.	.
COc1ccccc1C(=O)NC(=S)NNC(=O)c1ccccc1C	-8.5	16.9	-0.1	-0.2	.	.
CCOc1cc(C2C(C(=O)OC)=CN(CCOC)C=C2C(=O)OC)cc([N+](=O)[O-])c1O	4.4	5.6	6.0*	-0.4	0.9	-1.3
COc1ccccc1C1N(c2cc(Cl)ccc2OC)C(=O)C2CCCN21 (stereo not drawn)	1.3	3.9	6.8*	0.0	-0.6	-7.6
COC(=O)c1cc(S(=O)(=O)N2CCCN(Cc3ccc(F)cc3)C2)cn1C	-1.7	-0.2	-0.8	-0.2	.	.
CCC(C(=O)OC(C)C)n1cnc2sc(C(=O)Nc3ccccc3)c(C)c2c1=O (stereo not drawn)	6.9	14.9	0.0	0.1	.	.
Cc1ccc2c(c1)-c1c(cnn1CC(=O)NCCN(C)C)CO2	-0.8	-0.3	10.6*	0.0	-0.2	5.3
O=C(CCC1CCCCC1)NNC(=O)c1cnccn1	-2.6	7.1	6.5*	-0.2	-0.4	-1.1
Cc1cc(NCc2ccccc2)nc(-c2ccc(N3CCN(C)CC3)cc2)n1	6.7	14.0	14.3*	0.0	-0.5	-5.9
O=C(CN1CCN(C/C=C/c2ccccc2)CC1)NCCCc1ccccc1	1.2	0.6	-0.9	0.0	.	.
COc1ccc(/C=C(\C#N)c2nc(-c3ccco3)cs2)cc1	-31.0	6.6	-0.2	0.8	.	.
O=C(Nc1ccc2c(c1)OCO2)c1ccnc(N2CCC(N3CCOCC3)CC2)c1	-9.2	-10.5	5.7*	-0.1	0.6	-0.3
O=C(CSCc1ccccc1)N1CCC(Cc2ccccc2)CC1	-42.6	6.1	6.0*	0.6	-0.2	1.0
O=c1[nH]c(=S)[nH]c(O)c1C=NCC1CCCCC1	3.3	-0.8	-1.7	-0.1	.	.
C/C(=N\Nc1ccc(C(F)(F)F)cc1[N+](=O)[O-])C1CC1	6.6	8.4	4.0	0.0	.	.
Cc1cccc(NC(=O)C2CCCN(S(=O)(=O)c3ccc4[nH]c(=O)ccc4c3)C2)n1 (stereo not drawn)	3.5	6.1	5.3*	0.1	-0.4	-12.6
COc1cccc(NC(=O)CSc2nc3c(sc(=S)n3-c3cccc(OC)c3)c(=O)n2-c2ccccc2C)c1	1.6	2.5	-0.7	0.3	.	.
CC(=O)Nc1ccc(NC(=O)c2cccc(N3CCCC3CO)n2)cc1 (stereo not drawn)	9.0	-5.5	5.6*	-0.1	0.1	-4.1
O=C1CCCN1CCn1cnc2c(NCc3cccc(C(F)(F)F)c3)nc(Nc3ccc(N4CCOCC4)cc3)nc21	-5.0	4.4	5.6*	0.0	1.5	2.7
CC1CCC2C(C1)c1c(n(C)c(=O)n(C)c1=O)OC2(C)C (stereo not drawn)	11.0	-6.5	1.4	0.0	.	.
CC(C)C[C@@H]1NC(=O)[C@@H]2C[C@H](NC(=O)Nc3cccc(C(F)(F)F)c3)CN2C1=O	-12.1	-24.5	12.1*	0.1	-0.6	1.1
CC(C)(S)C(N)C(=O)O (stereo not drawn)	-9.1	1.0	5.1*!	-0.1	0.3	-9.3
SC(COCc1ccccc1)CN1CCN(c2ccccc2)CC1 (stereo not drawn)	6.6	33.4	-1.3	0.3	.	.
Cc1nnc(NC(C)c2ccccc2)[nH]c1=O (stereo not drawn)	-1.4	-2.9	5.5*	0.1	-0.4	4.4
Cc1cc(C)n(-c2cccc(CN(C)C(=O)Cn3nnnc3CN3CCC(C)CC3)c2)n1	3.5	1.7	5.7*	0.1	0.0	4.0
O=C(Nc1ccc(Oc2cccc(Oc3ccc(NC(=O)c4ccccc4F)cc3)c2)cc1)c1ccccc1F	-1.5	11.7	18.3*	0.0	-0.6	-10.3
Cc1ccc(NC(=O)c2ccc(F)cc2C)cc1	-20.9	2.9	5.3*	-0.3	0.0	-2.7
CC(C)c1ccc(OC(=O)CN2C(=O)c3ccccc3C2=O)cc1	8.0	-8.6	1.1	-0.1	.	.

Bioassay records as filed in PubChem.
